# Bioassay records deposited in PubChem by Buhrlage Lab, Dana-Farber Cancer Institute and Novartis Institutes for BioMedical Research (Cambridge, Mass).
# In the library only some 14% were active in any assay of this set; here they are far more common.
# USP30 inh: human USP30 deubiquitinase inhibition; Q70CQ3; purified USP30, Ub-rhodamine cleavage fluorescence; inhibition, % at 25 µM; 47,000 compounds, 5.3% hits; AID 1645860
# USP17 inh: blocks human USP17 ubiquitin-rhodamine cleavage; 47,000 compounds, 6.5% hits; inhibition, % at 50 µM; purified USP17, Ub-rhodamine cleavage fluorescence, 3 h
# USP10 block: human USP10 deubiquitinase inhibition | Q14694 | purified USP10, Ub-rhodamine fluorescence, 60 min | inhibition, % at 20 µM | 47,000 compounds, 1.1% hits
# USP8 inh: human USP8 deubiquitinase inhibition. 47,000 compounds, 4.2% hits. inhibition, % at 20 µM. AID 1645853. P40818. purified USP8, Ub-rhodamine cleavage fluorescence, 30 min
# USP28 inh: blocks human USP28 ubiquitin-rhodamine cleavage; Q96RU2; purified USP28, Ub-rhodamine cleavage fluorescence, 30 min; inhibition, % at 25 µM; 47,000 compounds, 3% hits; AID 1645857
# Target sequence (Q96RU2 whole entry, looked up): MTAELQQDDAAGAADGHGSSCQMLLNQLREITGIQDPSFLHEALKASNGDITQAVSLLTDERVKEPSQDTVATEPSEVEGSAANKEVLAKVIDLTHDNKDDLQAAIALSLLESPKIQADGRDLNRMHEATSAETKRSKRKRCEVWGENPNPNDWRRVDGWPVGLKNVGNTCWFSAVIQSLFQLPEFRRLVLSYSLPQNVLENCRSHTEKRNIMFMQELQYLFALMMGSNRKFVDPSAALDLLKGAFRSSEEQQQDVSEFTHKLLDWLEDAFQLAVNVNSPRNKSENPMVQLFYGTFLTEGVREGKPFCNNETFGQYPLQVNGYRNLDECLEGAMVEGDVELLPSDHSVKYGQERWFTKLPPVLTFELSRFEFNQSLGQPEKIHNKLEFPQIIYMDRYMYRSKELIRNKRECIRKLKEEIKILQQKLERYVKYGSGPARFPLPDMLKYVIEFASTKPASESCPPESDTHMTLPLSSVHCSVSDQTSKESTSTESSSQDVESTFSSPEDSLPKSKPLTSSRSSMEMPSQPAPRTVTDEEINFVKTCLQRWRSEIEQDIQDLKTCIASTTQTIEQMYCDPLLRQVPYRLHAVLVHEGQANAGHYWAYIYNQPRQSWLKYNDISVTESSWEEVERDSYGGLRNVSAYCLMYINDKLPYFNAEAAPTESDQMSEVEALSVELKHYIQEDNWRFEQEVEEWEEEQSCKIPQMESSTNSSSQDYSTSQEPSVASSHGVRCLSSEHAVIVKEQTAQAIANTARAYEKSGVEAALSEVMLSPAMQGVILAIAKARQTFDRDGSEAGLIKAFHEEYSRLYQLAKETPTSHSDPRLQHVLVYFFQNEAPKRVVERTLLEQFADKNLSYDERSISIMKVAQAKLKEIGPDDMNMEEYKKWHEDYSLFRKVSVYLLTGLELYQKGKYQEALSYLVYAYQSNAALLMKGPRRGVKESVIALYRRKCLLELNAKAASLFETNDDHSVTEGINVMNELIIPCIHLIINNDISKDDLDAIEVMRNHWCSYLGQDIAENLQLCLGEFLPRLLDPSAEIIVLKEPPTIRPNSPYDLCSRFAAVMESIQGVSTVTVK
# Active calls of the source: *; · = no result shown. Rule as the data show it: active = inhibition above about 30%; inactive = the rest.
SMILES,USP30 inh,USP17 inh,USP10 block,USP8 inh,USP28 inh
CO/C1=C\C(C)=C/[C@@H](C)[C@@H](O)[C@@H](C)C/C(C)=C/C=C/[C@H](OC)[C@@H]([C@@H](C)[C@@H](O)[C@H](C)[C@@]2(O)C[C@@H](OC(=O)/C=C/C(N)=O)[C@H](C)[C@@H](C(C)C)O2)OC1=O,-2.5,56.5*,27.7,2.5,23.5
Brc1ccc(C2=CC(c3cccs3)n3c(nc4ccccc43)N2)s1 (centres undefined),-279.3,-14.7,-2.9,41.6*,-53.4
COC(=O)c1c(C)[nH]c(C(=O)C(C)OC(=O)CCC2CCCC2)c1C (centres undefined),-8.3,5.1,10.1,1.7,79.4*
COC(=O)c1nn(CC(=O)c2ccc3c(c2)OCCO3)c(=O)c2ccccc12,·,-11.1,0.0,-1.6,·
CCCCCCCCC[C@@H](O)CC(=O)N[C@@H](CC(N)=O)C(=O)N[C@@H](CCC(N)=O)C(=O)NC(C=O)CC(C)C (some centres undefined),-19.8,-5.1,-5.6,-1.5,23.6
O=C(COc1ccc(F)cc1)Nc1cc(Cl)ccc1N1CCCC1,-11.9,-16.5,-1.2,-63.0,2.5
Cc1ccc(CNS(=O)(=O)c2c(C)[nH]c(C)c2-c2nc(C)no2)cc1,4.9,0.9,1.3,11.6,0.7
O=C1OC(C(=O)N2CCN(c3ccc(C(F)(F)F)cn3)CC2)Cc2ccccc21 (centres undefined),13.9,42.5*,3.6,3.0,0.0
Cc1cccc(-n2ncc3c(N(CCO)CCO)ncnc32)c1,33.6*,23.7,0.1,27.7,9.7
CNC(=O)c1ccccc1NC(=O)c1c(O)c2cccc3c2n(c1=O)CC3,-36.7,-23.3,-0.8,-118.2,-18.0
COc1ccc(-c2ncc3c(=O)n(Cc4cccnc4)c(=O)n(C)c3n2)cc1,35.8*,-0.1,-2.8,1.8,18.4
CC(=O)N1c2ccc(S(=O)(=O)NCc3ccccc3)cc2CC1C (centres undefined),8.2,-3.8,3.3,1.9,6.9
O=C(NCc1ccco1)C1CCN(S(=O)(=O)c2cccc3cnccc23)CC1,-130.0,34.0*,-11.2,7.4,1.4
O=C(CN(CC(=O)NCc1ccccc1Cl)c1nc2ccccc2s1)NCc1ccccc1Cl,18.7,14.9,36.4*,69.2*,10.1
CC1=C[C@H]2N(c3ccc(C)cc31)[C@H](C(=O)C(C)(C)C)[C@@H](C(=O)c1ccccc1)[C@]21C(=O)Nc2ccccc21,-92.9,40.8*,-9.9,79.9*,-1.7
COc1ccc(NC(=O)COc2ccc3ccc(=O)oc3c2)cc1,15.3,56.9*,2.2,4.6,26.2
COc1ccc(C)cc1NC(=O)C1CC(=O)Nc2nc3ccccc3n21 (centres undefined),11.5,70.1*,29.3,28.8,8.0
O=C(Cn1cnc2ccccc2c1=O)N1c2ccccc2OCC1c1ccccc1 (centres undefined),-3.4,2.4,2.0,4.3,0.0
COc1ccccc1NC(=O)c1cc(S(=O)(=O)N2CCCc3ccccc32)ccc1F,11.3,42.9*,-1.5,-2.0,0.2
Cc1nc(-c2ccc(C(=O)Nc3ccc(F)cc3)cc2)cs1,33.5*,19.3,24.1,65.3*,21.5
CCCc1nnc(C(=O)Nc2ccc(C(=O)NC(C)c3ccccc3)cc2)s1 (centres undefined),8.2,19.6,22.1,-17.5,8.9
CC(C)C(=O)Nc1ccc(N2CCN(Cc3ccc(F)cc3)C2=O)nc1,17.6,62.2*,-2.6,28.6,22.9
Cc1ccc(N2CC(c3nnc(NC(=O)CCc4ccccc4)s3)CC2=O)cc1C (centres undefined),0.0,-11.0,17.1,-1.2,-12.3
Cc1c(Cl)cccc1NC(=O)CN1c2ccccc2S(=O)(=O)c2ccccc21,·,-21.1,-1.3,-10.4,·
COc1cc(NC(=O)CSc2nc3ncccc3o2)ccc1Cl,-82.0,47.3*,-3.8,85.4*,1.0
SMILES,USP30 inh,USP17 inh,USP10 block,USP8 inh,USP28 inh
CC(C)(C)NC(=O)COC(=O)C1(c2cccc(F)c2)CCCC1,11.0,-1.5,0.3,3.4,-9.8
O=S(=O)(Nc1ccccc1Cc1ccccc1)c1ccc(Cl)cc1,31.4*,26.8,27.3,14.7,27.4
Cc1noc(-c2ccnc(-n3ncc(C(=O)N4CCC(C)CC4)c3C)c2)n1,-13.8,-0.9,-1.4,-4.1,-5.8
CC(C)OC(=O)c1cc2c(ccn2C)n1CC(=O)N(Cc1ccccc1)c1ccc(F)cc1,-198.9,20.8,-8.1,56.3*,-14.5
CC1CCCCN1c1ncnc2c1oc1nc3c(cc12)COC(C)(C)C3 (centres undefined),·,0.5,-3.3,-3.4,·
Cc1c(O)c(C)c2c(c1O)C(=O)CC(c1ccc(O)cc1)O2 (centres undefined),-7.1,-11.7,2.6,-0.6,-1.4
COc1ccc(CN(C(=O)CN2C(=O)c3ccccc3S2(=O)=O)C(C(=O)NCC2CCCO2)c2ccccc2F)cc1 (centres undefined),-12.7,-26.8,0.4,-1.0,-7.2
CCc1nnc(-c2cc(S(=O)(=O)N3CCN(c4ccccn4)CC3)c[nH]2)o1,17.5,6.8,22.6,40.5*,15.9
O=C(O)c1ccc(NC(=O)[C@H](Cc2ccc(O)cc2)NC(=O)c2ccccc2)cc1,·,0.0,-1.4,-2.0,·
O=C(Nc1ccc(F)c(F)c1)c1cnc(N2CCOCC2)nc1,2.8,6.6,-1.1,9.4,10.7
COc1cccc2[nH]c(C(=O)NCC(=O)Nc3ccc4c(c3)OCO4)cc12,-4.2,40.5*,2.9,1.2,3.9
CC1(C(=O)NC2CCCC2)CCC(=O)N1Cc1cccc(Cl)c1 (centres undefined),-11.2,-2.0,-0.1,0.4,-12.9
Cc1nc2nc(-n3c(C)ccc3C)nn2c(C)c1C/C=C/c1ccccc1,-91.1,-12.0,-4.0,-22.4,-17.1
COc1ccc(NC(=O)[C@H](C)NC(=O)c2cc3c(OC)cccc3[nH]2)cc1Cl,69.9*,85.8*,51.4*,97.8*,74.2*
Cc1nc2cc(-c3nccn3C)nn2c(N2CCC(O)(c3ccccc3F)CC2)c1C,-4.8,33.8*,-4.3,0.0,2.1
c1cc(N2CCOCC2)ncc1-c1noc(CN2CCCCCC2)n1,-51.0,-18.8,-7.5,-47.8,-29.7
CCOc1ccc(NC(=O)C2CCN(S(=O)(=O)c3cccnc3)CC2)cc1,-33.8,19.4,-0.6,16.1,2.5
COc1ccc(-c2noc(-c3ccc(N4CCC5(CC4)OCCO5)nc3)n2)cc1,34.0*,14.7,-1.4,17.3,9.0
COc1ccc(NC(=O)CS(=O)(=O)c2[nH]c(-c3ccc(C)cc3)nc2-c2ccccc2)cc1Cl,59.8*,21.3,13.0,7.3,8.9
COc1ccc(OC)c(-c2csc(N(CCc3ccc(OC)c(OC)c3)C(C)=O)n2)c1,-5.0,-27.0,-1.8,-4.1,-11.2
O=C(Nc1ncc2c(n1)CC(c1ccc(Cl)cc1)CC2=O)c1ccco1 (centres undefined),-1.4,15.1,-0.6,14.0,4.3
Cn1cc2c(n1)C(C(=O)NCCc1c[nH]c3ccc(F)cc13)CNC2 (centres undefined),-15.9,-39.2,-1.7,-1.1,-15.4
CCc1ccccc1NC(=O)COc1ccccc1-c1nnc(-c2ccccc2)o1,38.1*,52.5*,2.8,28.6,18.0
COc1ccc(S(=O)(=O)N2CCC(n3c(C(F)(F)F)nc4cc(S(C)(=O)=O)ccc43)CC2)cc1,18.9,15.0,-4.1,0.7,7.0
